Targets with a hit are over-represented here; the source holds about 7,900 in all. About 0.6% of all pairs of compound and target were hits.
What was measured:
Test in all cases: log2 fold change, soluble protein after heating vs DMSO (PISA); higher = thermal stabilisation; K562 cells, 10 uM, 30 min; active = over 0.2 and 3.5 SD of the protein, either way, in both replicates (recomputed)
[1] = compound: NC(=O)Nc1cc(-c2cccc(F)c2)sc1C(=O)N[C@H]1CCCNC1
In short: (§1)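 Values are thermal stability changes relative to control samples and are taken from duplicates. They are stated as log2 fold changes. Before quantification by TMTpro 16plex LC-MS/MS with equalised channel sums, K562 cells at 2×10^6 cells/mL were treated with 10 μM compound for 30 min, heated in aliquots for 3 min across 48°C-58°C, pooled, extracted in PBS with 0.5% NP-40 at 4°C, and centrifuged at 21,000xg for 90 min to give the soluble supernatant.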

[2] = compound: NC(=O)c1cnc(N[C@@H]2CCCC[C@@H]2N)nc1Nc1cccc(-n2nccn2)c1
In short: as §1

[3] = compound: NC1(c2ccc(-c3nc4ccn5c(=O)[nH]nc5c4cc3-c3ccccc3)cc2)CCC1
In short: as §1

[4] = compound: NCC(=O)Nc1ccc(-n2nc(C(F)(F)F)cc2-c2ccc3c(ccc4ccccc43)c2)cc1
In short: as §1

entinostat = compound: Nc1ccccc1NC(=O)c1ccc(CNC(=O)OCc2cccnc2)cc1 [entinostat]
In short: as §1

vorinostat = compound: O=C(CCCCCCC(=O)Nc1ccccc1)NO [vorinostat]
In short: as §1

citarinostat = compound: O=C(CCCCCCNC(=O)c1cnc(N(c2ccccc2)c2ccccc2Cl)nc1)NO [citarinostat]
In short: as §1

silmitasertib = compound: O=C(O)c1ccc2c(c1)nc(Nc1cccc(Cl)c1)c1ccncc12 [silmitasertib]
In short: as §1

[5] = compound: O=C1NC(=O)C(c2cnc3ccccn23)=C1c1cn2c3c(cc(F)cc13)CN(C(=O)N1CCCCC1)CC2
In short: as §1

[6] = compound: c1cc(OCCN2CCCCC2)cc(-c2n[nH]c3ccc(-c4nnc[nH]4)cc23)c1
In short: as §1

entospletinib = compound: c1cn2cc(-c3ccc4cn[nH]c4c3)nc(Nc3ccc(N4CCOCC4)cc3)c2n1 [entospletinib]
In short: as §1

Sequence of UniProt Q86WQ0 (Q86WQ0 whole entry, looked up): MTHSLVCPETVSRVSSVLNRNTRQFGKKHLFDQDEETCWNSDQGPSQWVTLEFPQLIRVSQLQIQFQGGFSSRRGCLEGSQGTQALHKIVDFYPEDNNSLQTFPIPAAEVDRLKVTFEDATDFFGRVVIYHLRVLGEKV
Sequence of UniProt Q9UBD5 (Q9UBD5 whole entry, looked up): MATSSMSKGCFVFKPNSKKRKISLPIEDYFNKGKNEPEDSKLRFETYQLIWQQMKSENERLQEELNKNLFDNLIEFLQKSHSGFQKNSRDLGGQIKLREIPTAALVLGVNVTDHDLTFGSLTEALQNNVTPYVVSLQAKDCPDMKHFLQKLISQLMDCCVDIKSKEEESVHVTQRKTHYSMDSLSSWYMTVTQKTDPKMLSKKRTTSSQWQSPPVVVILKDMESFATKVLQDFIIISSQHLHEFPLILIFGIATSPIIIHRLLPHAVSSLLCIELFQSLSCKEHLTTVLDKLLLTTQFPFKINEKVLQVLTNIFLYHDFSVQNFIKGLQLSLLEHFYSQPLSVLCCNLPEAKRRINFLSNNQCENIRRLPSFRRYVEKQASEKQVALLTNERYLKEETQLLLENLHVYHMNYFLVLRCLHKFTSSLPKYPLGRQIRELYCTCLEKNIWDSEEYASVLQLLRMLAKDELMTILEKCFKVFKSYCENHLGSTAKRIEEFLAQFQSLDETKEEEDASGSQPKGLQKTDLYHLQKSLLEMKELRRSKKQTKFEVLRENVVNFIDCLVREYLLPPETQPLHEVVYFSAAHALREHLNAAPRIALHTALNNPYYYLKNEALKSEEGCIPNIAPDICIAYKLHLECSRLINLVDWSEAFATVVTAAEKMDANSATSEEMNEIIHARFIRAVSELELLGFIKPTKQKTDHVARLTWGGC
Sequence of UniProt Q08J23 (Q08J23 whole entry, looked up): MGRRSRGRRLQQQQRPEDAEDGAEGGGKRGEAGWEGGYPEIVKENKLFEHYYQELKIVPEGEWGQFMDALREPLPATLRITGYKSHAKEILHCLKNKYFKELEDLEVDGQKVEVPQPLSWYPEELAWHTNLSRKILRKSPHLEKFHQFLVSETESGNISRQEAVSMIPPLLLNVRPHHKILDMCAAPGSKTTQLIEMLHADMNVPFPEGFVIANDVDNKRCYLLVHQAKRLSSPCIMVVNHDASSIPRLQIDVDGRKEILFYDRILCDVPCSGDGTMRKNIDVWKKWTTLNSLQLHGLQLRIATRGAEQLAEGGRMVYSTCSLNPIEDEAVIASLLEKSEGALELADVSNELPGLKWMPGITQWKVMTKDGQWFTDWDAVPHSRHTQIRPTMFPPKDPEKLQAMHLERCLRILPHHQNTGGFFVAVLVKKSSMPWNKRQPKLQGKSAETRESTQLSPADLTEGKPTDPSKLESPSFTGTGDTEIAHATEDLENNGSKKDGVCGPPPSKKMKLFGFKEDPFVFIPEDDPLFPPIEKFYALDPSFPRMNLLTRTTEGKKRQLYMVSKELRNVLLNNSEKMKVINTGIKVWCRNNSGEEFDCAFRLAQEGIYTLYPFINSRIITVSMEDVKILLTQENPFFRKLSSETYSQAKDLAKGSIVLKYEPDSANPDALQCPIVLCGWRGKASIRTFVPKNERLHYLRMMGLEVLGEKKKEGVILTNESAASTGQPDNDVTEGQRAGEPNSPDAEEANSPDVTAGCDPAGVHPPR
Sequence of UniProt Q969V5 (Q969V5 whole entry, looked up): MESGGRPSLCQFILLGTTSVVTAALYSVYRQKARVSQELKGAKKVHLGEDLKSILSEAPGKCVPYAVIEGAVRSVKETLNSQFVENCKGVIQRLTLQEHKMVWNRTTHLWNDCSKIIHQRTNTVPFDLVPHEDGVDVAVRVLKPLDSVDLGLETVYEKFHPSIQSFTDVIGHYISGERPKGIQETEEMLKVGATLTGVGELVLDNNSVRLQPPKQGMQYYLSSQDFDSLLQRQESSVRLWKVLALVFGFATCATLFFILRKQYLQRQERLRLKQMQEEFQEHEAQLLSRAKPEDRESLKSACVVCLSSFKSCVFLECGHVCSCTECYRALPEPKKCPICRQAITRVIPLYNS
Sequence of UniProt Q92621 (Q92621 whole entry, looked up): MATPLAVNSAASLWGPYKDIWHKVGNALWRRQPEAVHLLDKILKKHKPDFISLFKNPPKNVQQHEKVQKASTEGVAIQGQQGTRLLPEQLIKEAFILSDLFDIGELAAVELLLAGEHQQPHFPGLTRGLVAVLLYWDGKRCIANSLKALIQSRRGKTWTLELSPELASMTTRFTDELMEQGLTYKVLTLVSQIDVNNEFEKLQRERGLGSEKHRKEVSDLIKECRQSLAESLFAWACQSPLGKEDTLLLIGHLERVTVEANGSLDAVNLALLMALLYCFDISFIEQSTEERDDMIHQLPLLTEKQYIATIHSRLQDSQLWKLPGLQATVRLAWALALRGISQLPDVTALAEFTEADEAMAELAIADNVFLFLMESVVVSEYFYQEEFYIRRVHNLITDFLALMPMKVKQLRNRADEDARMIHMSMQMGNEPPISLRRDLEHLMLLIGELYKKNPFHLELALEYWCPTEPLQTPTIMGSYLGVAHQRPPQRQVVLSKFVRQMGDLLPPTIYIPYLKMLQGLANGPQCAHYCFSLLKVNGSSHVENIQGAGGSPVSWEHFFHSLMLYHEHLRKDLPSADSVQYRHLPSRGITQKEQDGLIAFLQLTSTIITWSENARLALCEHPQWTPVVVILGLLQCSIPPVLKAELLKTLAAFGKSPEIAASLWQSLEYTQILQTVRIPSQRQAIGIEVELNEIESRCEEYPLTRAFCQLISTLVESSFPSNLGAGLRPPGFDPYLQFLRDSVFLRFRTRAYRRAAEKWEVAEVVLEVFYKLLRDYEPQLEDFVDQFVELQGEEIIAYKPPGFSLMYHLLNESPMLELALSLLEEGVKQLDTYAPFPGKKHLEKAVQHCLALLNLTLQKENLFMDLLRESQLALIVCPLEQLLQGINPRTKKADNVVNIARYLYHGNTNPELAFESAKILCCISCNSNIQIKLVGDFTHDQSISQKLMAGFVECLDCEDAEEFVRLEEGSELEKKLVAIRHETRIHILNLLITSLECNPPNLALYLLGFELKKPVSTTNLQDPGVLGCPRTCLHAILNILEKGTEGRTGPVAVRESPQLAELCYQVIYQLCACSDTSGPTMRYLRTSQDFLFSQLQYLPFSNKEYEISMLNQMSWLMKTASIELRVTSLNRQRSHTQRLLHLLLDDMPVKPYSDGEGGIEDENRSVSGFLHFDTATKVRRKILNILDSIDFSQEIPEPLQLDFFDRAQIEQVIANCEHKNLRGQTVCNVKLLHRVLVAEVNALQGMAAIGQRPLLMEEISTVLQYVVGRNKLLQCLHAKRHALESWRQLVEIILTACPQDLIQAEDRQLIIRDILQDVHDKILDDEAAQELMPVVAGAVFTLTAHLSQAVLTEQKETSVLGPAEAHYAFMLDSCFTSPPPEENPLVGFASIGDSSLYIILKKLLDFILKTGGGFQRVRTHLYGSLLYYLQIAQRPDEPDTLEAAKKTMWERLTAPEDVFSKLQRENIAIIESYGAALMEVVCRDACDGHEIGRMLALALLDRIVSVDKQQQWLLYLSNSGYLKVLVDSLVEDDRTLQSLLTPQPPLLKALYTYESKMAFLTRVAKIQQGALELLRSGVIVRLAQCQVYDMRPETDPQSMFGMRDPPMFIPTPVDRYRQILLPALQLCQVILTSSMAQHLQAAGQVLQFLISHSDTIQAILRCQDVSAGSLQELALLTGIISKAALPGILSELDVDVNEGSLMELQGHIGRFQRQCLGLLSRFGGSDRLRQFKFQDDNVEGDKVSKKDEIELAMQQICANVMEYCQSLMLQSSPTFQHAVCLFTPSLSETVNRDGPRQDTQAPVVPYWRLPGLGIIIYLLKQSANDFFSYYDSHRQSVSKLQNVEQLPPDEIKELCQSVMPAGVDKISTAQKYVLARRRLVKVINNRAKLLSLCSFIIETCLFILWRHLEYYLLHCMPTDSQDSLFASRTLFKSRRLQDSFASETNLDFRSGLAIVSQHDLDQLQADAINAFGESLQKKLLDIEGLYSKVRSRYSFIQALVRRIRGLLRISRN
Sequence of UniProt P19338 (P19338 whole entry, looked up): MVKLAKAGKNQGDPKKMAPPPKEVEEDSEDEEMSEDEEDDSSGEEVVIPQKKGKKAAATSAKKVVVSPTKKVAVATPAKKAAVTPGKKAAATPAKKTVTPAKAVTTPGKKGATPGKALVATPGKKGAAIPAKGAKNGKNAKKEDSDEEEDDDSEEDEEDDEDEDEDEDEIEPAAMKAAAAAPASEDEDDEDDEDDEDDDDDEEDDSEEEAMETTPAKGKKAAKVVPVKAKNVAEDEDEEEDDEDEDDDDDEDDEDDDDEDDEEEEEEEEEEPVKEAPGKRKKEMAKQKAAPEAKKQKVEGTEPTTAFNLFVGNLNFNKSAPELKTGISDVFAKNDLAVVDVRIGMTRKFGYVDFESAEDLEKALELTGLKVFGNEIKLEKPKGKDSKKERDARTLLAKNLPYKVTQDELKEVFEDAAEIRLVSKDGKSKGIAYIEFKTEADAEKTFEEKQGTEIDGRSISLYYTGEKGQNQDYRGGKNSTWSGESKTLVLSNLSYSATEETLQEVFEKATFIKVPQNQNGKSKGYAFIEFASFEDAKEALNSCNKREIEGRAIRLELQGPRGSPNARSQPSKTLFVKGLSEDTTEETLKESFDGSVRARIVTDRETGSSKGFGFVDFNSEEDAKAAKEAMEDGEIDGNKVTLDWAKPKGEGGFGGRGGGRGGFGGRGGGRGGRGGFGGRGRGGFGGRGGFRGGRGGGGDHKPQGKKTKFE
Sequence of UniProt O95169 (O95169 whole entry, looked up): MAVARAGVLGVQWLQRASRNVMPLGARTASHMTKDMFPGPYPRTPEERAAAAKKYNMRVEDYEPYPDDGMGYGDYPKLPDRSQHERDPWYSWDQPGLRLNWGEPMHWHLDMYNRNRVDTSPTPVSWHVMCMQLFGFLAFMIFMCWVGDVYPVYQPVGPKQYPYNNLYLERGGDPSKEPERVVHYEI
Sequence of UniProt P15531 (P15531 whole entry, looked up): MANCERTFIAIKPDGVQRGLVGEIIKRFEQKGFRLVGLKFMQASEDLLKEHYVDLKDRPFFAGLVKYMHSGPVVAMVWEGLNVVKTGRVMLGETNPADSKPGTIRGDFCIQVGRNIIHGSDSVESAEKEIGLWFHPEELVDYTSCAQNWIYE

Target	log2 fold change [1]	log2 fold change [2]	log2 fold change [3]	log2 fold change [4]	log2 fold change (entinostat)	log2 fold change (vorinostat)	log2 fold change (citarinostat)	log2 fold change (silmitasertib)	log2 fold change [5]	log2 fold change [6]	log2 fold change (entospletinib)
OTULIN (UniProt Q96BN8)	0.008 (inactive)	-0.017 (inactive)	-0.183 (inactive)	-0.093 (inactive)	0.097 (inactive)	0.038 (inactive)	-0.005 (inactive)	0.086 (inactive)	-0.143 (inactive)	-0.077 (inactive)	0.1 (inactive)
NFATC2IP (UniProt Q8NCF5)	-0.016 (inactive)	-0.017 (inactive)	-0.087 (inactive)	-0.011 (inactive)	0.035 (inactive)	0.078 (inactive)	0.075 (inactive)	-0.017 (inactive)	0.02 (inactive)	-0.011 (inactive)	-0.054 (inactive)
MRPS2 (UniProt Q9Y399)	0.105 (inactive)	-0.079 (inactive)	-0.102 (inactive)	0.062 (inactive)	0.034 (inactive)	0.096 (inactive)	0.001 (inactive)	-0.103 (inactive)	-0.021 (inactive)	-0.01 (inactive)	0.059 (inactive)
MRPS18B (UniProt Q9Y676)	0.133 (inactive)	0 (inactive)	0.021 (inactive)	0.105 (inactive)	-0.047 (inactive)	0.08 (inactive)	-0.03 (inactive)	-0.061 (inactive)	-0.03 (inactive)	-0.026 (inactive)	0.028 (inactive)
NR2C2AP isoform 2 (UniProt Q86WQ0)	-0.082 (inactive)	-0.131 (inactive)	-0.05 (inactive)	-0.094 (inactive)	-0.02 (inactive)	-0.027 (inactive)	0.079 (inactive)	0.062 (inactive)	-0.092 (inactive)	-0.035 (inactive)	0.004 (inactive)
MRPS17 (UniProt Q9Y2R5)	-0.035 (inactive)	0.091 (inactive)	-0.138 (inactive)	-0.018 (inactive)	-0.027 (inactive)	0.191 (inactive)	0.05 (inactive)	-0.051 (inactive)	-0.047 (inactive)	0.02 (inactive)	0.118 (inactive)
PAFAH1B3 (UniProt Q15102)	-0.036 (inactive)	-0.012 (inactive)	-0.066 (inactive)	-0.019 (inactive)	0.057 (inactive)	0.043 (inactive)	-0.045 (inactive)	-0.045 (inactive)	-0.108 (inactive)	-0.028 (inactive)	0 (inactive)
NELFB isoform 2 (UniProt Q8WX92)	-0.021 (inactive)	-0.016 (inactive)	-0.074 (inactive)	-0.107 (inactive)	0.062 (inactive)	0.059 (inactive)	0.102 (inactive)	0.021 (inactive)	-0.086 (inactive)	-0.001 (inactive)	-0.039 (inactive)
ORC3 isoform 2 (UniProt Q9UBD5)	0.018 (inactive)	-0.09 (inactive)	-0.093 (inactive)	-0.142 (inactive)	-0.004 (inactive)	0.236 (inactive)	0.023 (inactive)	0.058 (inactive)	0.008 (inactive)	-0.188 (inactive)	0.114 (inactive)
NSUN2 (UniProt Q08J23)	0.029 (inactive)	-0.246 (inactive)	-0.106 (inactive)	-0.027 (inactive)	0.01 (inactive)	0.137 (inactive)	0.013 (inactive)	0.046 (inactive)	-0.026 (inactive)	-0.075 (inactive)	0.011 (inactive)
NCL (UniProt P19338)	0.015 (inactive)	0.024 (inactive)	0.331 (inactive)	0.156 (inactive)	-0.093 (inactive)	-0.018 (inactive)	-0.105 (inactive)	0.2 (inactive)	0.147 (inactive)	-0.171 (inactive)	0.102 (inactive)
NR2C2 isoform 2 (UniProt P49116)	-0.056 (inactive)	-0.036 (inactive)	-0.211 (inactive)	-0.104 (inactive)	-0.02 (inactive)	-0.116 (inactive)	-0.022 (inactive)	0.074 (inactive)	0.03 (inactive)	-0.04 (inactive)	0.019 (inactive)
NUP205 (UniProt Q92621)	-0.042 (inactive)	-0.023 (inactive)	-0.075 (inactive)	-0.1 (inactive)	0.017 (inactive)	0.041 (inactive)	0.101 (inactive)	0.058 (inactive)	-0.073 (inactive)	-0.069 (inactive)	-0.041 (inactive)
MPHOSPH10 (UniProt O00566)	0.089 (inactive)	0.016 (inactive)	0.186 (inactive)	0.064 (inactive)	0.017 (inactive)	0.045 (inactive)	0.062 (inactive)	0.112 (inactive)	0.067 (inactive)	-0.169 (inactive)	0.082 (inactive)
NME1 isoform 2 (UniProt P15531)	0.012 (inactive)	-0.017 (inactive)	-0.003 (inactive)	-0.003 (inactive)	-0.064 (inactive)	0.103 (inactive)	-0.089 (inactive)	-0.138 (inactive)	-0.089 (inactive)	-0.253 (inactive)	0.031 (inactive)
NISCH (UniProt Q9Y2I1)	-0.052 (inactive)	-0.293 (inactive)	-0.354 (inactive)	-0.168 (inactive)	0.101 (inactive)	0.09 (inactive)	0.023 (inactive)	0.065 (inactive)	0.081 (inactive)	-0.147 (inactive)	0.045 (inactive)
MRPS12 (UniProt O15235)	0.207 (inactive)	-0.053 (inactive)	-0.005 (inactive)	0.221 (inactive)	-0.017 (inactive)	0.038 (inactive)	0.01 (inactive)	-0.007 (inactive)	0.101 (inactive)	-0.056 (inactive)	0.15 (inactive)
NPC1 (UniProt O15118)	0.002 (inactive)	0.039 (inactive)	-0.196 (inactive)	-0.017 (inactive)	-0.049 (inactive)	0.004 (inactive)	0.017 (inactive)	0.031 (inactive)	0.027 (inactive)	-0.106 (inactive)	0.023 (inactive)
NDUFB8 (UniProt O95169)	0.028 (inactive)	0.083 (inactive)	-0.008 (inactive)	0.02 (inactive)	0.113 (inactive)	-0.075 (inactive)	-0.016 (inactive)	0.004 (inactive)	-0.172 (inactive)	-0.036 (inactive)	0.067 (inactive)
NDUFA12 (UniProt Q9UI09)	-0.018 (inactive)	-0.038 (inactive)	-0.227 (inactive)	-0.061 (inactive)	0.04 (inactive)	0.077 (inactive)	0.07 (inactive)	-0.052 (inactive)	0.004 (inactive)	-0.033 (inactive)	-0.025 (inactive)
MRPS26 (UniProt Q9BYN8)	-0.067 (inactive)	-0.022 (inactive)	-0.088 (inactive)	0.092 (inactive)	0.022 (inactive)	0.171 (inactive)	-0.04 (inactive)	-0.044 (inactive)	-0.039 (inactive)	0 (inactive)	0.078 (inactive)
NUP107 (UniProt P57740)	-0.009 (inactive)	-0.022 (inactive)	0.056 (inactive)	-0.032 (inactive)	-0.039 (inactive)	0.416 (inactive)	0.016 (inactive)	0.085 (inactive)	0.045 (inactive)	-0.109 (inactive)	-0.072 (inactive)
NOSIP (UniProt Q9Y314)	0 (inactive)	-0.004 (inactive)	-0.095 (inactive)	-0.121 (inactive)	0.16 (inactive)	0.163 (inactive)	0.136 (inactive)	0.082 (inactive)	-0.095 (inactive)	0.019 (inactive)	-0.146 (inactive)
OXR1 (UniProt Q8N573)	0.03 (inactive)	0 (inactive)	-0.157 (inactive)	-0.008 (inactive)	0.023 (inactive)	-0.029 (inactive)	0.062 (inactive)	-0.009 (inactive)	-0.044 (inactive)	-0.001 (inactive)	-0.019 (inactive)
MXRA7 (UniProt P84157)	-0.097 (inactive)	0.037 (inactive)	0.037 (inactive)	-0.302 (active)	0.008 (inactive)	0.003 (inactive)	-0.006 (inactive)	0.028 (inactive)	-0.013 (inactive)	0.061 (inactive)	-0.008 (inactive)
MUL1 (UniProt Q969V5)	-0.029 (inactive)	-0.041 (inactive)	0.648 (active)	-0.024 (inactive)	-0.007 (inactive)	0.086 (inactive)	-0.002 (inactive)	-0.018 (inactive)	-0.021 (inactive)	-0.049 (inactive)	-0.005 (inactive)
MSL1 (UniProt Q68DK7)	-0.032 (inactive)	-0.085 (inactive)	-0.024 (inactive)	-0.036 (inactive)	0.016 (inactive)	0.104 (inactive)	0.047 (inactive)	-0.152 (inactive)	-0.153 (inactive)	0.017 (inactive)	-0.078 (inactive)
MINK1 (UniProt Q8N4C8)	0.006 (inactive)	-0.032 (inactive)	-0.097 (inactive)	0.005 (inactive)	0.045 (inactive)	0.057 (inactive)	0.077 (inactive)	-0.041 (inactive)	0.015 (inactive)	-0.119 (inactive)	-0.026 (inactive)
